# Laboratory results taken from PubChem BioAssay (NCATS).
# Unmarked numbers belong to inactive results. Activity calls are given as the source filed them. The call rests on the fitted dose curve; in most records, active means well fitted activation curve with a large enough effect; inconclusive means small, poorly fitted or top-dose-only effect; inactive means flat fitted curve, though single readings scatter.
# Test: Cellular Toxicity (caspase-3) Mesangial (AID 660);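 further: combined caspase 3 and 7 activity read by Caspase-Glo luminescence; cells exposed to compound for 16 h before the caspase read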
# Details: mesangial cells, normalized: DMSO 0%, 100 µM tamoxifen 100%; series mostly up to 91.7 µM; caspase-3 activation: at the top concentration
# Source text: NIH Chemical Genomics Center [NCGC]
# NIH Molecular Libraries Screening Centers Network [MLSCN]
# National Institutes of Environmental Health Sciences [NIEHS]
# National Toxicology Program [NTP]
# We have developed a 1536-well cell-based assay for quantitative high throughput screening (qHTS) against a number of cell lines to determine in vitro caspase 3/7 of small molecules. This particular assay uses the mesangial cell line which is derived from normal human renal glomeruli.
# NCGC Assay Protocol Summary:
# The Caspase-Glo 3/7 assay (Promega) is a homogeneous method to measure caspase-3 and caspase-7 activities in cultured cells. The quantitation of caspase 3/7 activity is based on the cleavage of a peptide-aminoluciferin substrate. After caspase cleaves the substrate the free aminoluciferin is liberated and serves as the substrate of luciferase, which generates the light. The luminescent signal is proportional to amount of caspase 3/7 activity present.
# Using the Caspase-Glo 3/7 assay, the amount of caspase 3/7 activity was measured in the mesangial cell line with complete culture medium following compound treatment for 16 hours. The assay was performed in opaque white 1536-well plates. In the screen, tamoxifen and doxorubicin were used as positive controls. Library compounds were measured for their ability to cause the activation of caspase 3/7 in the cell line, as reflected by an increase in luminescence signal, in a concentration-dependent manner. Data were normalized to the controls for basal activity (DMSO only) and 100% stimulation (100 uM tamoxifen). AC50 values were determined from concentration-response data modeled with the standard Hill equation.
# qHTS protocol for caspase 3/7 assay in mesangial cell line
# [Step] [Parameter] [Value] [Description]
# 1. Reagent; 5 uL; 1000 mesangial cells/well
# 2. Time; 5 hr; 37 °C incubation
# 4. Controls; 23 nL; Tamoxifen 0.23 uM to 100 uM & doxorubicin 7.0 pM to 100 uM
# 5. Time; 16 hr; 37 °C incubation
# 6. Reagent; 5 uL; Caspase-Glo 3/7 reagent
# 7. Time; 20 min; Room Temperature
# 8. Detection; Luminescence; Viewlux plate reader
# Keywords: caspase 3/7, apoptosis, mesangial cell line, luminescence, NTPHTS, NTPHTS_NCGC, NIEHS, EPA, DSSTox, MLSMR, MLSCN, NIH Roadmap, qHTS, NCGC
SMILES,caspase-3 activation [%],outcome
O=C(c1ccccc1)c1ccccc1,-0.667,
CC(C)(c1ccc(O)cc1)c1ccc(O)cc1,,inactive
O=C(NO)c1ccccc1,-1.33,
CC(C)C(C)(C)C(C)(C)C(C)(C)S,0.145,
COc1cc(C=O)ccc1O,0.0896,
Nc1c2ccccc2nc2ccccc12,13.2,
Nc1ccc(O)cc1,-2.35,
c1ccc2occc2c1,1.75,
CCCCCCCCCCCCCCCC[n+]1ccccc1,14.2,
Cc1cc(C(C)(C)C)c(O)c(C(C)(C)C)c1,2.11,
CC(=O)OC/C=C(C)/C=C/C=C(C)/C=C/C1=C(C)CCCC1(C)C,0.371,
CCCCC(CC)COC(=O)c1ccccc1C(=O)O (stereo unspecified),-0.764,
CC(C)(C)c1ccc(O)c(O)c1,-0.884,
CCCC(=O)c1cc(O)c(O)cc1O,0.424,
Nc1cccc2c(N)cccc12,-0.93,
Brc1ccccc1-c1ccccc1,-0.227,
Oc1ccccc1,0.574,
C1=CC2C3C=CC(C3)C2C1 (stereo unspecified),0.981,
OCc1c[nH]c2ccccc12,0.0969,
Cc1ccc(O)cc1,0.191,
O=C(Oc1ccccc1)c1ccccc1O,-0.473,
